Source: PubChem BioAssay (NCI)
Compounds without any hit were thinned out: in the full panel of roughly 79,000, 15% have a hit. Active and inactive are the calls of the source. No stated cut-off is given here; in the data, active means growth inhibition above about 70%; inactive means the rest.

Experiments:
[1] = NCI Yeast Anticancer Drug Screen. Data for the rad50 strain (AID 155);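 further: 0% = growth of vehicle-only cultures of the same strain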; conditions: S. cerevisiae rad50 strain growth inhibition; at 50.0 µM; stronger effect = higher value
In short: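 A DNA repair-deficient yeast mutant serves as the test organism; compound-induced growth inhibition is calculated against vehicle-treated cells.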

[2] = NCI Yeast Anticancer Drug Screen. Data for the mec2-1 strain (AID 157); conditions: S. cerevisiae mec2-1 strain, at 50.0 µM, stronger effect = higher value
In short: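 Strain: mec2-1 (DNA repair/cell cycle alteration). Compound exposure, then growth measured; inhibition expressed relative to vehicle.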

[3] = NCI Yeast Anticancer Drug Screen. Data for the sgs1 mgt1 strain (AID 161);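 further: 0% = growth of cultures given vehicle only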; conditions: S. cerevisiae sgs1 mgt1 strain, at 50.0 µM, stronger effect = higher value
In short: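 Test agents were incubated with a DNA-repair-mutant yeast strain. Growth was then read and compared against vehicle-treated controls.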

[4] = NCI Yeast Anticancer Drug Screen. Data for the cln2 rad14 strain (AID 165);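 further: 0% = growth equal to vehicle treated cultures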; conditions: S. cerevisiae cln2 rad14 strain, at 50.0 µM, stronger effect = higher value
In short: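 Compounds are applied to the cln2 rad14 yeast strain, and growth is then compared with that of vehicle-treated cultures to give inhibition.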

[5] = NCI Yeast Anticancer Drug Screen. Data for the bub3 strain (AID 167); conditions: S. cerevisiae bub3 mutant strain, at 50.0 µM, stronger effect = higher value
In short: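 Inhibition values come from growth of compound-treated mutant yeast normalised to vehicle-treated controls.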

[6] = NCI Yeast Anticancer Drug Screen. Data for the mlh1 rad18 strain (AID 175); conditions: S. cerevisiae mlh1 rad18 strain growth inhibition; at 50.0 µM; stronger effect = higher value
In short: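 Read-out is yeast growth inhibition, calculated against vehicle-only controls. The compound was applied to a strain engineered with DNA damage repair alterations.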

Measured: growth inhibition

CCC1(CC)C(=O)N=C(c2ccccc2)N1C
inactive: [1] -5.55% | [2] -5.75% | [3] 8.15% | [4] -16% | [5] -2.3% | [6] -10.7%

CN(Cc1ccccc1)C(=O)Nc1ccc(F)c([N+](=O)[O-])c1
inactive: [1] 7.95% | [2] 28.6% | [3] 21.9% | [4] -4.2% | [5] 50.6% | [6] 16.2%

CCC1=C(C)C(=O)OC1n1ccc(=O)[nH]c1=O (configuration not stated)
inactive: [1] -11.6% | [2] -2.75% | [3] 2.8% | [4] -37% | [5] -5% | [6] -3.5%

CNCC(=O)NC(CO)C(=O)NC(CO)C(=O)NC1C(C(N)=O)OC(n2ccc(N)nc2=O)C(O)C1O (configuration not stated)
inactive: [1] 13.3% | [2] 10.3% | [3] 8.75% | [4] 38.5% | [5] 23.9% | [6] 24.3%

CC1(C)S[C@@H]2[C@H](NC(=O)/C=C/c3ccccc3)C(=O)N2[C@H]1C(=O)O
inactive: [1] 15.3% | [2] 9.5% | [3] 9.2% | [4] 0.6% | [5] 25.6% | [6] -5.5%

CCOC(=O)C(CC[C@@H]1N[C@H](C(N)=O)Cc2c1[nH]c1ccccc21)C(=O)OCC
inactive: [1] 8.5% | [2] -9.85% | [3] 5.3% | [4] 7.55% | [5] 7.9% | [6] -13.7%

CN/N=C(/CC(=O)c1sc(NNC(C)=O)nc1C)C(=O)Nc1ccc(OC)cc1OC
inactive: [1] 15.7% | [2] -14.5% | [3] 3.2% | [4] 15.4% | [5] 15% | [6] -2.15%

O=C(O)c1ccnc(-c2ccc(Cl)cc2)c1
inactive: [1] 5.5% | [2] 5.75% | [3] -1.65% | [4] -17.2% | [5] -16.8% | [6] 9.05%

O=C(NCCNc1ccccc1)C12CC3CC(CC(C3)C1)C2
inactive: [1] -4.2% | [2] 1.35% | [3] -3.9% | [4] -2.4% | [5] 19.1% | [6] 9.5%

CCCCCCCCCCS(C)(=O)=O
inactive: [1] -19.4% | [2] -3.95% | [3] -7.25% | [4] -16.4% | [5] -24.9% | [6] -24.6%

COCOc1ccc(-c2ccc(O)cc2)cc1
inactive: [1] 10.8% | [2] 9.95% | [3] 0% | [4] -47.2% | [5] 18.9% | [6] 5.15%

CCCCCC(O)c1ccc2c(c1)OCO2 (configuration not stated)
inactive: [1] 13.8% | [2] 12.9% | [3] 10.4% | [4] 2.2% | [5] -8.85% | [6] 0%

C/C(=N\n1cc(-c2ccccc2)nc1N)c1ccccc1
inactive: [1] -2.8% | [2] 4.2% | [3] 6% | [4] 13.5% | [5] 20.6% | [6] 13.1%

O=c1[nH]nc(-c2ccccc2)n1-c1ccncc1
inactive: [1] -4.65% | [2] 0.3% | [3] -6.45% | [4] -4.65% | [5] 12.7% | [6] 0.65%

CCCCCc1ccccn1
inactive: [1] 0.9% | [2] 19.1% | [3] -25.4% | [4] -29.3% | [5] 12.1% | [6] -11.2%

CN(C)NC(=S)NC12CC3CC(CC(C3)C1)C2
inactive: [1] -15.3% | [2] -5.25% | [3] -10.2% | [4] -18.9% | [5] -2.8% | [6] 11.8%

O=[N+]([O-])c1ccc(C=Nc2ccc3c(c2)Cc2ccccc2-3)cc1
inactive: [1] -7.7% | [2] -16.8% | [3] 9.9% | [4] -20.1% | [5] -16.4% | [6] 1.25%

Clc1cccc(Cl)c1C1SCc2nc3ncccc3n21 (configuration not stated)
inactive: [1] 14.1% | [2] 16.6% | [3] 34.4% | [4] 16.9% | [5] 10.6% | [6] 0.4%

CC(N=C(N)N)C(=O)O (configuration not stated)
inactive: [1] -11.9% | [2] 9.1% | [3] 0.15% | [4] -12.5% | [5] 5.3% | [6] 14%

O=S1(=O)CCC(N(N=C2CCCCC2)c2ccccc2)C1 (configuration not stated)
active: [1] 96.5% | [2] 98.3% | [3] 98.5% | [4] 96.8% | [5] 98.4% | [6] 98%

Nc1nc2ccccc2[nH]1
inactive: [1] 2.2% | [2] -0.3% | [3] -17.7% | [4] 0.8% | [5] -11.8% | [6] 6.95%

CCOC(=O)C(C(=O)CC)=P(c1ccccc1)(c1ccccc1)c1ccccc1
inactive: [1] 3.35% | [2] 17.4% | [3] -20.1% | [4] -9.4% | [5] -9.9% | [6] 23.2%

COc1ccc(C(=O)NNC(=O)c2ccc3ccccc3c2)cc1
inactive: [1] 10.8% | [2] 1.25% | [3] 9.8% | [4] 9.95% | [5] 5.5% | [6] -7.3%

COC(OC)c1cccc2c1C(=O)CCC1(CC2)OCCCCO1
inactive: [1] 0.3% | [2] -21.1% | [3] -22.8% | [4] 3.6% | [5] -39.9% | [6] -11.2%

COc1ccc(C(C#N)C(=O)C(=O)Nc2ccc(C)cc2C)cc1OC (configuration not stated)
inactive: [1] -30.6% | [2] 19.6% | [3] 42% | [4] -22.9% | [5] 48.2% | [6] 28.8%

N#CC(/C(=N/NC(=O)C(=O)NN)C(=O)NC12CC3CC(CC(C3)C1)C2)c1ccccc1 (configuration not stated)
inactive: [1] 16.1% | [2] 10.8% | [3] 1% | [4] 1.4% | [5] 30.6% | [6] -2.05%

C[C@H](CCC(=O)O)[C@H]1CC[C@H]2[C@@H]3CC[C@@H]4C[C@H](O)CC[C@]4(C)[C@H]3CC[C@]12C
inactive: [1] 40% | [2] 31.4% | [3] 10% | [4] 0.75% | [5] 25.8% | [6] 23.6%

CC(=O)O[C@@H]1[C@H]2[C@@H](OC(=O)c3ccccc3)[C@@H](C)C[C@]2(O)[C@H](OC(C)=O)[C@@]2(C)[C@@H]3CC(C)(C)C(=O)[C@]3(OC(C)=O)C[C@@]12C
inactive: [1] 25% | [2] 31.1% | [3] 6.4% | [4] 5.3% | [5] 15.2% | [6] 39.4%

O=[N+]([O-])c1ccc(-c2ccccc2CO)cc1
inactive: [1] -9.55% | [2] -10.2% | [3] -25.6% | [4] -33.5% | [5] -6.95% | [6] -26.6%

CCCCCCCCCC1OCC(COCC)O1 (configuration not stated)
inactive: [1] -2.6% | [2] -9% | [3] 7.5% | [4] -17.4% | [5] 14.8% | [6] -7.15%

O=S1(=O)CS(=O)(=O)OCCO1
inactive: [1] 26.2% | [2] 6.8% | [3] 14.7% | [4] 31.9% | [5] 10.7% | [6] 16.8%

Nc1ccc(S(=O)(=O)O)cc1
inactive: [1] -20.6% | [2] 3.85% | [3] 2.35% | [4] -29.3% | [5] -6.75% | [6] -2.55%

CC(=O)NC(CSCC(=O)c1ccccc1)C(=O)O (configuration not stated)
inactive: [1] -12.6% | [2] -8% | [3] -10.3% | [4] -6.05% | [5] -18.8% | [6] -3.5%

CCCCC(C(O)c1ccc(C(C)C)cc1)N(CC)CC (configuration not stated)
inactive: [1] 56.2% | [2] 34.1% | [3] 53.9% | [4] 9% | [5] 62.2% | [6] 38%

CN1c2ccccc2C2=C(c3ccccc3)CC[C@@H](C(=O)N3C4CC5CC[C@@]4(CS3(=O)=O)C5(C)C)[C@@H]21 (some centres not stated)
inactive: [1] -14.6% | [2] -6.2% | [3] 20.6% | [4] 10% | [5] -8.85% | [6] 31.8%

COc1ccc(C2c3cc4c(cc3OC(C)(O)C2C)OCO4)c(OC)c1OC (configuration not stated)
inactive: [1] 3.45% | [2] 5.7% | [3] -1.4% | [4] -9.25% | [5] -5.1% | [6] 18.9%

CN(C)C(=O)c1ccc[n+](CC(=O)NCc2ccccc2)c1
inactive: [1] 5.45% | [2] -7.35% | [3] -3.4% | [4] 18.8% | [5] 2.25% | [6] 13.5%
